Shown is part of a subset that was picked to be rich in hits.
Cruzain noTriton – inhibitors of Trypanosoma cruzi cruzain without detergent; actives 2.3% (n = 200,000); Potency, µM, for the others: max response, negative = inhibition, most hits filed as inhibitors; purified cruzain, Z-FR-AMC fluorescence, no detergent;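 also: plate controls were enzyme without inhibitor for no effect and buffer without enzyme for full effect; nearly all actives have a fitted effect of over 40% in size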
Target sequence (P25779 123-467 limits assumed): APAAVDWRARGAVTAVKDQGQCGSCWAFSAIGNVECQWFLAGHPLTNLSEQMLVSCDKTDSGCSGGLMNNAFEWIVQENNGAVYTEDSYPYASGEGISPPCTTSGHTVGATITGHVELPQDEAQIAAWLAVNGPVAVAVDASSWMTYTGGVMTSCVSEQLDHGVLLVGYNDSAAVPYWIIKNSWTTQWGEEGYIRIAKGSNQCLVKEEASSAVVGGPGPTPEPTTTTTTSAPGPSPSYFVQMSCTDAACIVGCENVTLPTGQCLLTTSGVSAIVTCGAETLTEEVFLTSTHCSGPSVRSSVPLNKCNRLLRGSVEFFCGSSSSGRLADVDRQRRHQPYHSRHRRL
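Detergent-free condition (0.00005% Triton X-100) in acetate buffer pH 5.5 with DTT. 1.5 nM enzyme and compound were pre-mixed 15 min, then 2 uM Z-FR-AMC substrate added; reaction progress from fluorescence change between first and third reads (60 s).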
Cruzain Triton – blocks cruzain activity in presence of Triton detergent | actives 0.43% (n = 200,000) | Potency, µM, inactives show max response, negative = inhibition, hits mostly inhibitors | purified cruzain, Z-FR-AMC fluorescence, 0.01% Triton;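 also: plate controls were neutral wells for no effect and buffer without enzyme for full effect; nearly all actives have a fitted effect of over 40% in size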
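Purified cruzain (1.5 nM final) was preincubated with compounds for 15 min at room temperature in 100 mM sodium acetate pH 5.5, 5 mM DTT, 0.01% Triton X-100. Reaction started with 2 uM Z-FR-AMC; AMC fluorescence change over 60 s gave activity.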
Giardia FBPA inh-1 – blocks Giardia fructose-bisphosphate aldolase activity. Potency, µM (titrated, usually from 59.6 µM), without a hit: at the highest dose activity, negative = inhibition, actives largely listed as inhibitors. A8B2U2. actives 0.71% (n = 290,000). purified Giardia FBPA; also: nearly all actives have a fitted effect of over 55% in size
Target sequence (A8B2U2 whole entry, looked up): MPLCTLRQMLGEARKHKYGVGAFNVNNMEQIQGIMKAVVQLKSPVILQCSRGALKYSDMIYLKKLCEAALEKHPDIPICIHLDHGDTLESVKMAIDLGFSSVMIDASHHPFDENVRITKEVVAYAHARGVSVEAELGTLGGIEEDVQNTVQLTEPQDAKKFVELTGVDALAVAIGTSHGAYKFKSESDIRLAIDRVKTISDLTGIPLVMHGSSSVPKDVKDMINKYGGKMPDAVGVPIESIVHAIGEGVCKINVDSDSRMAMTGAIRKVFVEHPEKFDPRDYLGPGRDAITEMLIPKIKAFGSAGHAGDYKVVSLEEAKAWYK
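Giardia FBPA (40 nM reagent) was preincubated 10 min at RT with compound (up to 57.5 uM final), then substrate plus GAPDH/TPI/NAD/arsenate coupling system with diaphorase/resazurin was added; resorufin fluorescence (525/598 nm) was read after 20 min.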
Giardia growth – blocks growth of Giardia lamblia trophozoites; Potency, µM (highest dose often 57.5 µM), without a hit: at the highest dose activity change, negative = inhibition, most hits filed as inhibitors; Giardia lamblia trophozoite growth inhibition; actives 5% (n = 1,500); AID 2785; shares compounds with Giardia FBPA inh-1;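 also: trophozoites exposed to compound for 48 h at 37 °C; nearly all actives have a fitted effect of over 70% in size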
Mammalian tox – counter-screen for Giardia aldolase inhibitors: mammalian cell toxicity | shares compounds with Giardia FBPA inh-1 | mammalian cell viability counter-screen, qHTS | Potency, µM (highest dose often 57.5 µM), for inactives: at the top dose viability change, negative = toxicity, usual class: inhibitors | actives 4% (n = 1,500);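 also: Chinese hamster ovary cells used as mammalian cytotoxicity surrogate; viability measured as cellular ATP by luminescence; compound exposure lasted 48 h before reading; nearly all actives have a fitted effect of over 60% in size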
Giardia FBPA inh-2 – confirmation of Giardia fructose-bisphosphate aldolase inhibitors. shares compounds with Giardia FBPA inh-1. purified Giardia aldolase enzyme activity, qHTS. Potency, µM (top dose mostly 57.5 µM), inactives show at the highest dose activity change, negative = inhibition, hits mostly inhibitors. actives 5% (n = 1,500). AID 2787; also: nearly all actives have a fitted effect of over 45% in size
Rabbit FBPA inh – blocks rabbit muscle aldolase in Giardia aldolase selectivity test; Potency, µM (doses to about 57.5 µM), for inactives: at the highest dose activity, negative = inhibition, most hits filed as inhibitors; shares compounds with Giardia FBPA inh-1; AID 2794; actives 4% (n = 1,500); Rabbit muscle FBPA enzyme inhibition, selectivity counter-screen; also: nearly all actives have a fitted effect of over 60% in size
GAPDH counter – GAPDH inhibition flagged for Giardia aldolase hits. actives 6% (n = 1,500). shares compounds with Giardia FBPA inh-1. Potency, µM (titrated, usually from 57.5 µM), without a hit: at the highest dose activity change, negative = inhibition, hits mostly inhibitors. GAPDH coupling enzyme counterscreen, biochemical, qHTS; also: nearly all actives have a fitted effect of over 55% in size
* marks the source's active call; other numbers are inactive results; ? = inconclusive; / = not tested or not shown; [ ] = dose if it differs, or a comment. Calls follow the shape of the dose curve; as a rule, active = well fitted curve in the direction sought with a large enough effect; inconclusive = small, poorly fitted or top-dose-only effect, or another doubt; inactive = no such curve, though single readings can be large; an effect the other way counts as inactive or inconclusive. Unless noted, % is scaled to controls: 0 for no effect and ±100 for the full control effect; potency is read from the fitted curve at half-maximal effect.

SMILES	Cruzain noTriton	Cruzain Triton	Giardia FBPA inh-1	Giardia growth	Mammalian tox	Giardia FBPA inh-2	Rabbit FBPA inh	GAPDH counter
NS(=O)(=O)c1ccc(-c2ccc(C=O)o2)cc1	/	/	0%	/	/	/	/	/
O[N+]1=CC=CCC1=S.On1ccccc1=S.[Zn]	2.5µM*	3.2µM*	0.5µM*	10µM*	2.8µM*	?	?	?
COc1cc(NC(=O)CSc2nc3ncnc(N)c3[nH]2)c(C(=O)O)cc1OC	/	/	11µM*	6%	-14%	-2%	2%	2%
CCS(=O)(=O)N1CCc2cc(C(=O)N3CCN(c4ccccc4)CC3)ccc21	1%	-5%	/	/	/	/	/	/
CCC(=O)NC1=C(Cl)C(=O)C(NC(=O)CC)=C(Cl)C1=O	/	/	1.8µM*	14%[38.3 µM]	?	2.9µM*	5.2µM*	3.7µM*
COc1ccc(OC)c(C2=Nn3c(nnc3-c3ccccc3OC)SC2)c1	/	/	-10%	/	/	/	/	/
Clc1ccc(N=c2ssnc2Cl)cc1	-24%	-21%	?	/	/	/	/	/
CN1CCN(S(=O)(=O)c2ccc(NC(=O)COc3ccccc3)cc2)CC1	/	/	1%	/	/	/	/	/
CC1CN(S(=O)(=O)c2ccc(C(=O)Nc3nnc(-c4ccc5c(c4)CCCC5)o3)cc2)CC(C)O1 (stereo not drawn)	18%	4%	?	/	/	/	/	/
O=c1cc2c(=O)oc3cc(O)c(O)oc3c2c(O)c1O	/	/	2.8µM*	15%[10.4 µM]	21%	-27%	?	-18%
CC(C)Cn1c(CN2CCN(c3cccc(Cl)c3)CC2)nc2c1c(=O)[nH]c(=O)n2C	-3%	2%	/	/	/	/	/	/
O=C(O)Cn1c2ccccc2c2n[nH]c(=S)nc21	/	/	8.9µM*	19%	-3%	7%	4%	8%
Cc1ccc(-n2cc3c(c2-c2ccccc2Br)c(=O)n(C)c(=O)n3C)cc1N	-5%	-3%	/	/	/	/	/	/
Cc1ccc(NS(=O)(=O)c2cc(NC(=O)c3ccc4c(c3)NC(=O)CS4)ccc2C)c(C)c1	/	/	16µM*	-12%	-19%	-4%	-1%	3%
CC1CCCCN1S(=O)(=O)c1ccc(C(=O)Nc2ccccc2-c2nc3ccccc3s2)cc1 (stereo not drawn)	?	1%	6%	/	/	/	/	/
COC(=O)c1cc2oc3ccccc3c2n1Cc1c(F)cccc1Cl	1%	0%	/	/	/	/	/	/
CSc1ccc(CCNC(=O)Cn2ncn3c(cc4ccccc43)c2=O)cc1	10%	-2%	/	/	/	/	/	/
CCOc1ccc(CN2CCN(S(=O)(=O)c3ccc(NC(C)=O)cc3)CC2)cc1	/	/	16µM*	?	1%	3%	7%	4%
CC1CC=CC2C1C(=O)N(Cc1ccccc1)C2c1ccc2ccccc2c1 (stereo not drawn)	/	/	-18%	/	/	/	/	/
C(=C\CSc1ncn[nH]1)/CSc1ncn[nH]1	3%	3%	?	0%[38.3 µM]	4%	-2%	1%	2%
Cc1ccc(C)c(NC(=O)CSc2n[nH]c(-c3ccncc3)n2)c1	-10%	6%	-13%	/	/	/	/	/
COc1cc(N=c2ssnc2Cl)cc(OC)c1OC	-9%	-21%	20µM*	-4%[10.4 µM]	5%	-28%	32µM*	-6%
O=C(O)CN1C(=O)CN=C(c2ccccn2)c2cc(Cl)ccc21	16%	-2%	20µM*	-15%	-3%	0%	7%	8%
O=C(NCSc1ccncn1)c1ccccc1	-5%	4%	16µM*	8%[10.4 µM]	1%	7%	5%	10%
O=C(NCSc1ccnc(SCNC(=O)c2ccccc2)n1)c1ccccc1	?	1%	5%	/	/	/	/	/
SMILES	Cruzain noTriton	Cruzain Triton	Giardia FBPA inh-1	Giardia growth	Mammalian tox	Giardia FBPA inh-2	Rabbit FBPA inh	GAPDH counter
COc1c(O)cc2c(=O)oc3c(OC)c(O)cc4c(=O)oc1c2c34	-26%	-13%	-22%	/	/	/	/	/
COc1ccc(CN2CCN(S(=O)(=O)c3ccc(NC(C)=O)cc3)CC2)cc1OC	11%	2%	-29%	/	/	/	/	/
CC1CCCCN1S(=O)(=O)c1ccc(C(=O)Nc2nnc(-c3ccccn3)o2)cc1 (stereo not drawn)	/	/	18µM*	24%	10%	23%	22%	0%
C/C(=C\C(=O)OCCCCCCCCC(=O)O)C[C@@H]1OCC(C[C@H]2O[C@H]2[C@@H](C)[C@H](C)O)[C@@H](O)[C@H]1O (stereo partly drawn)	/	/	22%	/	/	/	/	/
O=C(Nc1c2c(nn1-c1ccc(Cl)cc1)CS(=O)(=O)C2)c1cccc(Cl)c1	-25%	2%	/	/	/	/	/	/
N#Cc1ccc(N=c2ssnc2Cl)cc1	-12%	-9%	16µM*	-8%	-12%	-23%	40µM*	11%
COc1ccc(NC(=O)c2ccc3c(c2)NC(=O)CS3)cc1S(=O)(=O)Nc1ccc(Br)cc1	/	/	-27%	/	/	/	/	/
CC(=O)c1ccc(C(=O)N(Cc2cccnc2)c2nc3c(C)c(C)ccc3s2)cc1	?	-3%	/	/	/	/	/	/
CC1=C(c2ccc(C)cc2)S(=O)(=O)N(Cc2ccc(C(=O)Nc3ccc(F)cc3C)cc2)C1=O	?	12%	/	/	/	/	/	/
COc1cc(NC(=O)CSc2ccccc2)c(C(=O)O)cc1OC	-8%	1%	14%	/	/	/	/	/
CCC(=O)Nc1ccccc1	/	/	8%	/	/	/	/	/
CCn1c2ccccc2c2n[nH]c(=S)nc21	/	/	7%	/	/	/	/	/
COc1ccccc1OCC(=O)N(Cc1ccco1)Cc1ccccc1F	-4%	-4%	/	/	/	/	/	/
CN(CCOc1ccccc1)CC(=O)Nc1ccc(S(=O)(=O)N2CCCC2)cc1	/	/	16µM*	?	1%	8%	12%	2%
O=C(Nc1nnc(C2=COCCO2)o1)c1ccc(S(=O)(=O)N2CCOCC2)cc1	/	/	20µM*	?	-5%	3%	5%	6%
CC1CCCN(S(=O)(=O)c2ccc(C(=O)Nc3nnc(C4=COCCO4)o3)cc2)C1 (stereo not drawn)	/	/	28µM*	-3%	14%	11%	10%	15%
COc1ccc(N=c2ssnc2Cl)cc1	-1%	-15%	?	/	/	/	/	/
Cc1ccc(-c2nnc3ccccc3c2C(=O)Nc2ccc(C)c(F)c2)cc1	-17%	1%	/	/	/	/	/	/
O=C1CN=C(c2ccccc2)c2cc(Cl)ccc2N1Cc1ccc(Cl)cc1	-12%	-1%	/	/	/	/	/	/
c1n[nH]c(SCCCCSc2ncn[nH]2)n1	1%	5%	-27%	/	/	/	/	/
CSc1cccc(NC(=O)N2CCN(c3cc(-c4noc(C)n4)ccc3C)CC2)c1	-6%	-2%	/	/	/	/	/	/
COc1cccc(-c2nnc(NC(=O)c3ccc(S(=O)(=O)N4CCOCC4)cc3)o2)c1	?	-1%	?	/	/	/	/	/
NS(=O)(=O)c1ccc(-c2ccc(/C=C3\NC(=S)NC3=O)o2)cc1	/	/	16µM*	?	1%	-25%	-15%	-7%
CCOc1ccc(CCNC(=O)c2cc(C)nc3c2c(C)nn3-c2cccc(F)c2)cc1	-5%	-3%	/	/	/	/	/	/

Screening data (PubChem BioAssay)
